Laboratory results taken from PubChem BioAssay (Tox21).
Results filed as inconclusive are left out. Activity calls are given as the source filed them. Unless noted, the call rests on the fitted dose curve; in most records, active means well fitted curve in the direction sought with a large enough effect in the repeat runs; inconclusive means weak or mixed curves; inactive means no such curve, though single readings can be large; an effect the other way counts as inactive or inconclusive.

Experiments:
[1] = target: Thyrotropin receptor (Homo sapiens) (UniProt P16473); assay: qHTS assay to identify small molecule agonists of the thyroid stimulating hormone receptor (TSHR) signaling pathway (AID 1224843; calls by dose curve; further: nearly all actives have a fitted effect of over 45% in size)
Thyrotropin receptor (Homo sapiens), sequence (P16473 whole entry, looked up): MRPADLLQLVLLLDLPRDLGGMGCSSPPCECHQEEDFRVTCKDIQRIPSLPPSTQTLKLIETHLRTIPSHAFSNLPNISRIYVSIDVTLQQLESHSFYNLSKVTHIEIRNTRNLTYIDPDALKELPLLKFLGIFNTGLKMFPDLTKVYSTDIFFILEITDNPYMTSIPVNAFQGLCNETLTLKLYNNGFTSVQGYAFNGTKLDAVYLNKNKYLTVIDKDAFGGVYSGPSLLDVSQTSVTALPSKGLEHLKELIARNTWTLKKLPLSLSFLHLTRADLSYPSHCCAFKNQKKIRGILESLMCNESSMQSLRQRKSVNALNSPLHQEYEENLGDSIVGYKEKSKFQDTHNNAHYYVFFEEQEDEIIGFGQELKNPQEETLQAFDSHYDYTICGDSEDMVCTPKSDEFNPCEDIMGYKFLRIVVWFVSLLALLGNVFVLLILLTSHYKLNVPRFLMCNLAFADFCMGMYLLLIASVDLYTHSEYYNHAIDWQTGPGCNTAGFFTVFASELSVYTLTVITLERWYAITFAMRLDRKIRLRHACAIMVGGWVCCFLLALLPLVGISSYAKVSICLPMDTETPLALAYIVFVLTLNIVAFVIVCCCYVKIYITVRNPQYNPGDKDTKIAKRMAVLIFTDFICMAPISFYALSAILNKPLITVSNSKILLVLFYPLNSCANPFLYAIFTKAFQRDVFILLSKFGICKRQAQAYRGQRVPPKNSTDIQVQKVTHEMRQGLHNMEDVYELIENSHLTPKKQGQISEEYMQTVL
How it was run: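 HEK293 cells stably bearing the thyrotropin receptor were plated at 800 cells/well and challenged with compound (30 min, RT). Accumulated cAMP was quantified via cAMP-d2 competing for cryptate-tagged antibody.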

[2] = qHTS assay to identify small molecule agonists of the hypoxia (HIF-1) signaling pathway - cell viability counter screen (AID 1224844; calls by dose curve; further: nearly all actives have a fitted effect of over 50% in size)
How it was run: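 Tox21 10K compounds were added to HRE-bla ME-180 cells (0.5% dialyzed FBS) and incubated 17 hrs at 37C; ATP-based CellTiter-Glo luminescence then reported cell viability in the same wells.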

[3] = qHTS assay to identify small molecule agonists of H2AX (AID 1224845; active means well fitted activation curve with a large enough effect in the signal ratio in the repeat runs, not every such curve was filed as active; the % refers to the signal ratio)
How it was run: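 Phospho-H2AX Ser139 measured by HTRF (ex 320 nm; em 665 and 620 nm) after 24 hr antibody incubation. Compounds, 15 concentrations, 0.76% DMSO, were applied to CHO-K1 cells for 3hr at 37C before lysis.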

[4] = qHTS assay to identify small molecule agonists of the hypoxia (HIF-1) signaling pathway (AID 1224846; active means well fitted activation curve with a large enough effect in the signal ratio in the repeat runs, not every such curve was filed as active; the % refers to the signal ratio)
How it was run: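 Steps: seed ME-180 HRE-bla cells (2,000/well, 0.5% dialyzed FBS); incubate 5 hrs at 37C; pin-transfer compounds or DMSO; incubate 17 hrs; add LiveBLAzer B/G substrate CCF4-AM; measure reporter activation by FRET.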

[5] = qHTS assay to identify small molecule agonists of H2AX - cell viability counter screen (AID 1224847; calls by dose curve; further: top concentration of the series differs between compounds; nearly all actives have a fitted effect of over 30% in size)
How it was run: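 Read-out: CellTiter-Glo luminescence, 30 min RT. Cells: wild-type CHO-K1, 1000/well, 10% FBS, plated overnight at 37C. Treatment: 15 concentrations, 3 hr, 37C, 0.76% DMSO.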

[6] = qHTS assay to identify small molecule antagonists of the estrogen related receptor (ERR) signaling pathway from Tox21 library (AID 1224848); further: nearly all actives have a fitted effect of over 50% in size; further: potency means the concentration at half of the fitted maximal effect
How it was run: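 Reading was by luminescence 30 min after ONE-Glo addition. Before that, ERR cells at 2,000 per well had rested 6 h at 37 C/5% CO2 and then received pin-tooled compounds in DMSO for 18 h at 37 C.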

[7] = qHTS assay to identify small molecule agonists of the estrogen related receptor (ERR) signaling pathway from Tox21 library (AID 1224849; calls by dose curve; further: nearly all actives have a fitted effect of over 15% in size); conditions: ERR reporter cell line, ONE-Glo luciferase, 18 h; at 92.4 µM (top of the series) unless noted
How it was run: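 Agonist signal is luciferase luminescence from an ERR reporter cell line treated 18 h at 37 C with DMSO-dissolved compounds, read 30 min after ONE-Glo addition at room temperature.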

[8] = qHTS RealTime-Glo MT Cell Viability Assay in HepG2 cells - 24 hour (AID 1224867); further: nearly all actives have a fitted effect of over 50% in size
How it was run: (§1)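 Compound treatment began 5 h after plating HepG2 cells (600/well) with NanoLuc luciferase and prosubstrate. Plates stayed at 37 C for 40 h; luminescence was captured at six time points, 0 h through 40 h.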

[9] = qHTS RealTime-Glo MT Cell Viability Assay in HEK293 cells - 32 hour (AID 1224868); further: nearly all actives have a fitted effect of over 50% in size; further: potency means the concentration at half of the fitted maximal effect; on activity change, negative = cytotoxic: top concentration of the series differs between compounds
How it was run: (§2)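 Quantitative high-throughput screen of the Tox21 10K library in HEK293: cells and RealTime-Glo reagents plated together, compound added at 5 h, luminescence monitored through 40 h at 37 C.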

[10] = A CellTox Green Cytotoxicity Assay to monitor cytotoxicity in HEK293 cells - 0 hour (AID 1224869); further: nearly all actives have a fitted effect of over 50% in size
How it was run: (§3)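 Cytotoxicity was tracked continuously in HEK293 cells by a DNA-binding dye excluded from viable cells. Compounds were transferred in DMSO 5 h after seeding; fluorescence was recorded at intervals up to 40 h.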

[11] = qHTS RealTime-Glo MT Cell Viability Assay in HepG2 cells - 40 hour (AID 1224870); further: nearly all actives have a fitted effect of over 50% in size
How it was run: (§4)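 Real-time viability: cells seeded at 600 per well together with NanoLuc and cell-permeant prosubstrate, compounds added after 5 h incubation. Luminescence tracked at 0, 8, 16, 24, 32 and 40 h of exposure.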

[12] = A CellTox Green Cytotoxicity Assay to monitor cytotoxicity in HEK293 cells - 40 hour (AID 1224871); further: nearly all actives have a fitted effect of over 45% in size
How it was run: as §3

[13] = qHTS RealTime-Glo MT Cell Viability Assay in HEK293 cells - 16 hour (AID 1224872); further: nearly all actives have a fitted effect of over 50% in size; further: potency means the concentration at half of the fitted maximal effect; on activity change, negative = cytotoxicity: top concentration of the series differs between compounds
How it was run: as §2

[14] = qHTS RealTime-Glo MT Cell Viability Assay in HEK293 cells - 40 hour (AID 1224874); conditions: RealTime-Glo luminescence; max response: active compounds read low; further: nearly all actives have a fitted effect of over 50% in size; further: potency means the concentration at half of the fitted maximal effect
How it was run: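 Nonlytic bioluminescent viability monitoring. HEK293 at 600 cells/well with reagent; 5 h settle; compound transfer by pintool; plates held at 37 C and read at set time points.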

[15] = A CellTox Green Cytotoxicity Assay to monitor cytotoxicity in HEK293 cells - 24 hour (AID 1224875); further: nearly all actives have a fitted effect of over 45% in size
How it was run: as §3

[16] = A CellTox Green Cytotoxicity Assay to monitor cytotoxicity in HepG2 cells - 16 hour (AID 1224876); further: nearly all actives have a fitted effect of over 45% in size
How it was run: (§5)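 Real-time, homogeneous cytotoxicity readout: dead-cell DNA staining by CellTox Green in HepG2 monolayers, fluorescence measured at timed intervals up to 40 h of continuous compound exposure.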

[17] = qHTS RealTime-Glo MT Cell Viability Assay in HepG2 cells - 32 hour (AID 1224877); further: nearly all actives have a fitted effect of over 55% in size
How it was run: as §1

[18] = A CellTox Green Cytotoxicity Assay to monitor cytotoxicity in HepG2 cells - 24 hour (AID 1224878); further: nearly all actives have a fitted effect of over 45% in size
How it was run: as §5

[19] = A CellTox Green Cytotoxicity Assay to monitor cytotoxicity in HepG2 cells - 40 hour (AID 1224879); further: nearly all actives have a fitted effect of over 40% in size
How it was run: as §5

[20] = qHTS RealTime-Glo MT Cell Viability Assay in HepG2 cells - 8 hour (AID 1224873); further: nearly all actives have a fitted effect of over 55% in size
How it was run: as §4
On the % scale 0 is the no-effect control and ±100 the full control effect.

CC(=O)Nc1ccccc1C
inactive: Potency [1] | Potency [2] | Potency [3] | outcome [4] | Potency [5] | Potency [6] | activity change, positive = activation [7] -0.329% | Potency [8] | Potency [9] | Potency [10] | Potency [11] | Potency [12] | Potency [13] | max response [14] 1.18% | Potency [15] | Potency [16] | Potency [17] | Potency [18] | Potency [19]

CC1CC(O)CC(C)(C)C1 (stereo not given)
inactive: Potency [1] | Potency [2] | Potency [3] | outcome [4] | Potency [5] | Potency [6] | activity change, positive = activation [7] -6.05% | Potency [8] | Potency [9] | Potency [10] | Potency [11] | Potency [12] | Potency [13] | Potency [20] | Potency [15] | Potency [16] | Potency [17] | Potency [18] | Potency [19]

C1COCO1
inactive: Potency [1] | Potency [2] | Potency [3] | outcome [4] | Potency [5] | Potency [6] | activity change, positive = activation [7] -2.3% | Potency [8] | Potency [9] | Potency [10] | Potency [11] | Potency [12] | Potency [13] | Potency [15] | Potency [16] | Potency [17] | Potency [18] | Potency [19]

CCCCCCOC(=O)CCCCCCCC(=O)OCCCCCC
inactive: Potency [1] | Potency [2] | Potency [3] | outcome [4] | Potency [5] | Potency [8] | Potency [10] | Potency [11] | Potency [12] | Potency [13] | Potency [20] | max response [14] 1.87% | Potency [15] | Potency [16] | Potency [17] | Potency [18] | Potency [19]

C[C@]12CCC(=O)C=C1C=C[C@@H]1[C@@H]2CC[C@@]2(C)[C@H]1CC[C@@]21CCC(=O)O1
active: Potency [6] 23.7 µM
inactive: Potency [1] | Potency [2] | Potency [3] | outcome [4] | Potency [5] | activity change, positive = activation [7] -28.3% [at 42.5 µM] | Potency [8] | Potency [10] | Potency [11] | Potency [13] | Potency [20] | max response [14] -25.7% | Potency [15] | Potency [16] | Potency [17] | Potency [18] | Potency [19]

OC/C(Br)=C(\Br)CO
inactive: Potency [1] | Potency [2] | Potency [3] | outcome [4] | Potency [5] | Potency [6] | activity change, positive = activation [7] 1.63% | Potency [8] | Potency [10] | Potency [11] | Potency [13] | Potency [20] | max response [14] 0.37% | Potency [16] | Potency [17] | Potency [18] | Potency [19]

COCC(O)CO (stereo not given)
inactive: Potency [1] | Potency [2] | Potency [3] | outcome [4] | Potency [5] | Potency [8] | Potency [9] | Potency [10] | Potency [11] | Potency [12] | Potency [13] | max response [14] -5.25% | Potency [15] | Potency [16] | Potency [17] | Potency [18] | Potency [19]

CC(=O)N(c1onc(C)c1C)S(=O)(=O)c1ccc(N)cc1
inactive: Potency [1] | Potency [2] | Potency [3] | outcome [4] | Potency [5] | Potency [8] | Potency [9] | Potency [10] | Potency [11] | Potency [12] | Potency [13] | Potency [20] | max response [14] 4.86% | Potency [15] | Potency [16] | Potency [17] | Potency [18] | Potency [19]

CC1CN(c2cc3c(cc2F)c(=O)c(C(=O)O)cn3-c2ccc(F)cc2F)CCN1 (stereo not given)
inactive: activation [1] -2.32% [at 8.39 µM] | activity change, negative = cytotoxicity [2] 5.19% [at 6.97 µM] | activation (H2AX phosphorylation) [3] -0.572% [at 14 µM] | activation [4] 0.362% [at 7.01 µM] | activity change, negative = cytotoxicity [5] 1.23% [at 14 µM] | activity change, negative = cytotoxicity [8] 4.21% [at 6.97 µM] | activity change, negative = cytotoxic [9] 5.72% [at 6.97 µM] | cytotoxicity [10] -3.88% [at 6.97 µM] | activity change, negative = cytotoxic [11] 3.59% [at 6.97 µM] | cytotoxicity increase [12] -7.27% [at 6.97 µM] | activity change, negative = cytotoxicity [13] 6.7% [at 6.97 µM] | viability change, negative = cytotoxic [20] 1.58% [at 6.97 µM] | max response [14] 2.82% | activity change [15] -1.61% [at 6.97 µM, active compounds read high] | cytotoxicity increase [16] 0.798% [at 6.97 µM] | activity change, negative = cytotoxic [17] 0.449% [at 6.97 µM] | cytotoxicity [18] -0.333% [at 6.97 µM] | cytotoxicity increase [19] 1.74% [at 6.97 µM]

CCCOC(=O)c1ccc(C(=O)OCCC)nc1
inactive: Potency [1] | Potency [2] | Potency [3] | outcome [4] | Potency [5] | Potency [8] | Potency [9] | Potency [10] | Potency [11] | Potency [12] | Potency [13] | Potency [20] | Potency [15] | Potency [16] | Potency [17] | Potency [18] | Potency [19]

CCCCCCCC/C=C\CCCCCCCC(=O)OC
inactive: Potency [1] | Potency [2] | Potency [3] | outcome [4] | Potency [5] | Potency [8] | Potency [9] | Potency [10] | Potency [11] | Potency [12] | Potency [13] | Potency [20] | max response [14] 5.42% | Potency [15] | Potency [16] | Potency [17] | Potency [18] | Potency [19]

CCCC1C(CC)=CC(CC)=CN1c1ccccc1 (stereo not given)
inactive: Potency [1] | Potency [2] | Potency [3] | outcome [4] | Potency [5] | activity change, positive = activation [7] -47.2% | Potency [8] | Potency [10] | Potency [11] | Potency [12] | Potency [20] | Potency [15] | Potency [16] | Potency [17] | Potency [18] | Potency [19]
active: Potency [6] 43.3 µM | Potency [9] 13.8 µM | Potency [13] 15.5 µM | Potency [14] 13.8 µM

Cc1cc(O)c2c(O)c3c(O)cccc3cc2c1
inactive: Potency [1] | Potency [2] | Potency [3] | outcome [4] | Potency [5] | activity change, positive = activation [7] -25.3% [at 42.5 µM] | Potency [8] | Potency [9] | Potency [10] | Potency [11] | Potency [12] | Potency [13] | Potency [20] | max response [14] -16.2% | Potency [15] | Potency [16] | Potency [17] | Potency [18] | Potency [19]
